# The list is a sample of the results.
# aSyn UTR act = Activators via SNCA 5'UTR binding, MLPCN; alpha-synuclein 5'UTR reporter, activators screen; activity score, % (tested at 7.5 µM), hits read low; 300,000 tested, 7.1% active; AID 1814; in the data active means activity score below about -60%
# * hit, by the source's call.
SMILES,aSyn UTR act
N#CC(C#N)=Cc1ccc(NC(=O)c2ccc(Br)cc2)cc1,-153*
Nc1c(C(=O)c2ccc(F)cc2)oc2ccccc12,-137*
Cc1ccc(Nc2ccc([N+](=O)[O-])cn2)cc1Cl,-93*
C=CCOc1ccc(/C=N/Nc2ccccn2)cc1OC,-246*
COc1ccc(O)c(/C=N/NC(=O)c2ccc(OCc3cccc(Br)c3)cc2)c1,82
CNC(=O)COC(=O)c1ccc(-c2nc3ccccc3s2)s1,-161*
COc1ccc2nc(Nc3ccccc3OC)sc2c1,-154*
CS(=O)(=O)N1CCc2cc(C(=O)Nc3ccc(Cl)cc3)ccc21,-138*
O=C(/C=C/NCc1cccnc1)c1ccc(Br)cc1,-66*
COc1ccc2sc3ccccc3c(=O)c2c1OC,-145*
COc1cccc(OC)c1C(=O)NNC(=O)c1cccc(COc2ccc3c(c2)CCC3)c1,-91*
CCN(CC)CCNC(=O)c1nn(-c2ccc(C)cc2)c(=O)c2c1c1ccccc1n2C,-64*
O=C(c1nn2c(C(F)(F)F)cc(-c3ccco3)nc2c1Br)N1CCCc2ccccc21,93
O=C(O)c1ccc(N/N=C/c2ccc(-c3ccccc3)cc2)cc1,-78*
N#CC1=C2SC=C(c3ccc(Br)cc3)N2CCCC1=O,-257*
Nc1cnnc(N/N=C\c2ccccc2)c1Cl,-92*
Fc1ccc(COc2cccc3cccnc23)cc1,-141*
COc1ccc(OC)c(Cc2nnc(CCC(=O)N3CCCCC3c3nccs3)o2)c1 (stereo not drawn),-116*
C(=N\Nc1nc2ccccc2s1)/c1cccs1,-212*
Cc1cc(-c2nc3ncccc3o2)ccc1NC(=S)NC(=O)c1ccco1,-67*
CCC1(c2ccc(F)cc2)NC(=O)N(CC(=O)Nc2ccc(-c3nc4ccc(C)cc4s3)cc2)C1=O (stereo not drawn),-201*
CC1CCCN(CCS(=O)(=O)c2ccccc2)C1 (stereo not drawn),-151*
c1ccc2c(c1)Nc1cc3ccccc3cc1S2,-135*
O=C(Nc1ccccc1)NC1CCCCC1,-66*
COc1cc(C(=O)Nc2nc3ccccc3s2)ccc1OCc1c(C)noc1C,-110*
SMILES,aSyn UTR act
O=C(Nc1ccc(N2CCCCC2)cc1)c1cccnc1Cl,-128*
Cc1cccc(NC(=O)c2ccc(-c3ccccc3[N+](=O)[O-])o2)c1,-85*
O=C1N(Cc2ccc(F)cc2)CCN1c1ccc(F)cc1,-81*
COCC(=O)Nc1nc(-c2ccc([N+](=O)[O-])cc2)cs1,-70*
CC(C)Oc1ccc(C2c3c(oc4ccccc4c3=O)C(=O)N2CCCN2CCOCC2)cc1 (stereo not drawn),-76*
O=C(O)CCSc1nnc(-c2ccc3c(c2)OCO3)o1,67
NS(=O)(=O)c1ccc2nc(NC(=O)Nc3ccc(F)cc3)sc2c1,-98*
CCOc1ccc(N=C2NC(=O)S/C2=C\c2ccc(N(C)C)cc2)cc1,-129*
Cc1ccc(-c2cc(-c3cccs3)[nH]n2)c(O)c1,-128*
Cc1ccc2nc(/N=C(\N)NC(=O)NC3CCCCC3)nc(C)c2c1,-149*
CC(=O)Oc1ccc(/C=N/NC(=S)Nc2ccccc2)cc1,-149*
Cc1cc(C)nc(NC(=O)/C=C/c2cccs2)c1,-155*
CCOc1ccc(-c2nnc(SCC(=O)Nc3ccc4c(c3)c3ccccc3n4CC)n2N)cc1,84
CC1CCc2sc(C(=O)Nc3ccc(C(N)=O)cc3)cc2C1 (stereo not drawn),-119*
CC1CC1C(=O)Nc1nc(-c2cccs2)c(-c2cccs2)s1 (stereo not drawn),-71*
Cn1cc(CNC(=O)c2ccc3nc(Cc4ccccc4F)oc3c2)cn1,-84*
COc1ccccc1C(=O)n1nc(-c2ccccc2)nc1NCc1ccco1,-88*
COc1ccc(C(=O)Nc2ccc(S(=O)(=O)N(C)c3ccccc3)cc2)cc1,-74*
Cn1cc(-c2nc3ccccc3[nH]2)c2ccccc21,-124*
CCOC(=O)c1c(C)nc2c3ccccc3ccn12,-91*
Cc1cc(-n2c(C)cc(C(=O)CCl)c2C)no1,119
O=C(Nc1ncccc1Cl)c1ccc2c(c1)OCCO2,-119*
CCN(CC)C(=O)c1ccc(COc2ccc(Cl)c(C)c2)o1,-119*
O=C(CCSc1ccccc1)Nc1nc2c(s1)CCCC2,-86*
COc1ccc(NS(=O)(=O)c2cc(NC(=O)c3ccc(C)o3)ccc2N2CCCCC2)cc1,-62*
SMILES,aSyn UTR act
Cc1ccccc1-c1noc(-c2ccccc2F)n1,-259*
CCCOc1ccc(C(=O)Nc2ccc3c(c2)OCO3)cc1,-95*
COCCNc1oc(/C=C/c2ccccc2)nc1C#N,-146*
COc1ccc(-n2c(C)cc(C(=O)CSc3ccc(NC(C)=O)cc3)c2C)cc1,-89*
CC1CCC/C(=N\Nc2ccc(Cl)c(C(=O)O)c2)C1 (stereo not drawn),-98*
Cc1c(C(=O)NC2=NCCS2)oc2ccccc12,-62*
COc1ccc(CCn2nc(C)c([N+](=O)[O-])c2C)cc1,-101*
C/C(=N\NC(=O)c1ccoc1C)c1ccccc1,-127*
COc1cc(NC(=O)c2cccc(Br)c2)nc(OC)n1,-105*
Cc1nc2c(sc3nc4c(cc32)COC(C)(C)C4)c(=O)n1CC(=O)NCc1ccco1,-69*
CCN(CC)c1ccc(NC(=O)/C=C\c2ccccc2Cl)cc1,-190*
COc1cc(/C=C/[N+](=O)[O-])ccc1OC(=O)c1cc2ccccc2oc1=O,-102*
Cc1occc1C(=O)N/N=C/c1ccc2c(c1)OCO2,-67*
c1ccc2oc(SCc3cn4ccsc4n3)nc2c1,-122*
Cc1ccnc(Nc2nc(-c3ccccc3)cs2)c1,-155*
CCCCN(CC)S(=O)(=O)c1ccc(C(=O)Nc2nnc(-c3ccccc3Cl)o2)cc1,76
Cc1cc(C)nc(SCc2csc(-c3ccccc3)n2)n1,-91*
Cc1ccc2c(c1)C(O)(CC(=O)/C=C/C=C/c1ccccc1)C(=O)N2 (stereo not drawn),-112*
O=C(/C=C/c1ccco1)NC(=S)Nc1ccc(N2CCCC2)cc1,-70*
CCCc1ccc(C(=O)/C=C/N(C)C)cc1,-126*
N/C(=N\OC(=O)c1ccccc1Cl)c1ccncc1,-107*
CC(=O)c1ccc(NC(=S)NC(=O)/C=C/c2ccco2)cc1,-101*
CCCCOc1ccc(CSC2=NCCN2)cc1[N+](=O)[O-],-82*
COc1cccc(/C=N/n2cnc3ccccc32)c1OC,-191*
COc1ccc(NC(=O)Nc2cc(C)ccc2F)cc1OC,-77*
SMILES,aSyn UTR act
Cc1ccc(NC(=O)c2c(O)c3ccccc3n(C)c2=O)nc1,-98*
CC(C)C(=O)Nc1cccc(NC(=O)c2cc3ccccc3o2)c1,-108*
Cc1nc(NC(=O)CCc2ccccc2)sc1C,-86*
COc1cn(-c2ccccc2)nc1C(=O)Nc1ccc(C)cc1,-90*
CS(=O)(=O)N1CCc2cc(C(=O)OCC(=O)c3ccccc3)ccc21,-138*
O=C(O)c1cc(N/N=C/c2cccc3ccccc23)ccc1Cl,-131*

# Bioassay records (PubChem BioAssay)
